# Compound activity as filed in PubChem BioAssay.
# A selection: hits, their analogues and other compounds. The true share with any hit is near 3.8%.
# Nrf2 ARE act = activates Nrf2 signaling. AREc32 ARE-luciferase reporter (MCF7-derived line), luminescence, 24 h. 410,000 tested, 0.31% active. Potency, µM (top dose mostly 46.1 µM), hits mostly activators; also: nearly all actives have a fitted effect of over 65% in size
#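 ARE-driven firefly luciferase activity in AREc32 cells measured after a 24 hr compound exposure at 37 deg C, using Steady-Glo reagent and a 30 min room-temperature hold.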
# Nrf2 inh = Nrf2 pathway inhibition | Potency, µM (titrated, usually from 46 µM), usual class: inhibitors | 360,000 tested, 2.1% active | A549 ARE-Fluc reporter, luciferase luminescence, 18-24 h | AID 504444; also: nearly all actives have a fitted effect of over 60% in size
#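 Reporter: ARE-Fluc in A549. Exposure: 18-24 h, 37 °C, 5% CO2, 5% FBS OPTI-MEM. Readouts: fluorescent cytotoxicity (CellTiter-Fluor), then luminescent Nrf2 signal after BugLite.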
# IDH1 R132H inh = inhibitors of human mutant IDH1 R132H; O75874; IDH1-R132H enzyme, NADPH consumption, diaphorase/resazurin fluorescence; Potency, µM (doses to about 76.6 µM), most hits filed as inhibitors; 390,000 tested, 0.093% active; also: nearly all actives have a fitted effect of over 65% in size
# Target sequence (O75874 whole entry R132H, stated change not applied): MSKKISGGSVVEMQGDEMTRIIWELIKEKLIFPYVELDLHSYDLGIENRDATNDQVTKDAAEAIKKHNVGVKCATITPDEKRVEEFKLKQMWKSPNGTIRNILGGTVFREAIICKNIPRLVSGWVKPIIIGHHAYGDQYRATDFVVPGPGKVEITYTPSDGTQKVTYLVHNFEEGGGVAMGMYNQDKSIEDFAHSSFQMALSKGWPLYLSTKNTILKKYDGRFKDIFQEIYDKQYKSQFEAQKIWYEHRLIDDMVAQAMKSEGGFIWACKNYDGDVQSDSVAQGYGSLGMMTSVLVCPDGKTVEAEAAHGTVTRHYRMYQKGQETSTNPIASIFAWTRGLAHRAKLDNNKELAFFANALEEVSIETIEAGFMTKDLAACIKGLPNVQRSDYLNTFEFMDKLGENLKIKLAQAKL
#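 IDH1-R132H (0.5 ug/mL dispensed) in pH 7.5 Tris buffer was preincubated 30 min with compound, then given a substrate mix of 0.016 mM NADPH and 2 mM alpha-KG for 80 min at room temperature; remaining NADPH was read by diaphorase/resazurin fluorescence.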
# ELG1 repair inh = ELG1-dependent DNA repair inhibition; HEK293T ELG1-luciferase reporter, luminescence, 16 h; DNA damage induced by 5-fluorouridine; Potency, µM (top dose mostly 46.1 µM), actives largely listed as inhibitors; 330,000 tested, 2.3% active; AID 504467; also: nearly all actives have a fitted effect of over 55% in size
#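 DMSO vehicle served as the neutral condition. Each well held 2,000 cells given 5-fluorouridine plus compound; after 16 hr at 37 °C/5% CO2, ONE-Glo was added and luciferase measured 30 min later.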
# A549 tox = A549 cytotoxicity, counter-screen for Nrf2 inhibitors; A549 ARE-Fluc cells, CellTiter-Fluor viability, 18-24 h; Potency, µM (highest dose often 46 µM), usual class: inhibitors; 390,000 tested, 0.16% active; AID 504648
#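 A549 ARE_Fluc cells in 5% FBS OPTI-MEM were exposed to compounds in concentration-response for 18-24 h at 37 deg C. Viability was read by CellTiter-Fluor fluorescence (Ex 405/Em 525) after 30 min, before the luciferase read.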
# Numbers stand for hits; i = inactive; ? = inconclusive; nt = no result given; [ ] = dose if it differs, or a comment. Calls follow the shape of the dose curve; as a rule, active = well fitted curve in the direction sought with a large enough effect; inconclusive = small, poorly fitted or top-dose-only effect, or another doubt; inactive = no such curve, though single readings can be large; an effect the other way counts as inactive or inconclusive.
SMILES,Nrf2 ARE act,Nrf2 inh,IDH1 R132H inh,ELG1 repair inh,A549 tox
COc1cc(CNc2ccc(N3CCCCC3)cc2)ccc1OCC(=O)NC(C)(C)C,i,?,i,9.2µM,i
C[C@@H]1CN([C@@H](C)CO)C(=O)c2cc(NC(=O)Nc3ccc4c(c3)OCO4)ccc2O[C@H]1CN(C)S(=O)(=O)c1ccc(F)cc1,i,i,i,25.9µM,i
CCOc1ccc(NS(=O)(=O)c2ccc(NS(=O)(=O)c3ccccc3)cc2)cc1,i,i,i,i,i
CC[C@H](C)C(C(=O)N1CCN(C(=O)OC(C)(C)C)CC1)n1cc(C(CC(C)C)NC(=O)OC(C)(C)C)nn1 (stereo partly drawn),i,i,i,?,i
Cn1c(=O)n(Cc2ccc(Cl)cc2)c(=O)c2c1nc1n2CCN1Cc1ccco1,i,?,i,25.9µM,i
CN1CCN(c2ccc(Cl)cc2NC(=O)c2ccc(S(=O)(=O)N(C)C)cc2)CC1,i,i,i,i,i
CCCc1ccc(S(=O)(=O)N2CCN(C(C)C(=O)NCc3ccc(OC)cc3)CC2)cc1 (stereo not drawn),i,16.4µM,i,?,?
CCOC(=O)CSc1nc2ccccc2c(=O)n1Cc1ccco1,i,i,i,i,?
COc1cc(OC)cc(C(=O)Nc2nc(-c3ccccc3)c(-c3ccccc3)o2)c1,i,18µM,i,13µM,?
C=CCn1c(=O)c2c3c(sc2n2c(Nc4ccccc4)nnc12)CCCC3,i,i,i,21µM,i
Cc1ccc2nc(NC(=O)C3CCN(S(=O)(=O)c4cccnc4)CC3)sc2c1,i,?,i,16.4µM,i
CCC1CCCCN1C(=O)CCn1c(=O)oc2ccccc21 (stereo not drawn),i,i,i,nt,i
CCOc1ccccc1N(CC(=O)NC1CCCC1)S(=O)(=O)c1ccc(C)cc1,i,15µM,i,?,i
Oc1ccccc1CNc1cnc2ccccc2c1,?,?,i,?,i
Cc1ccc(S(=O)(=O)Cc2nc(-c3ccc(C(=O)NCc4ccccc4F)cc3)oc2C)cc1,nt,?,nt,nt,i
Clc1ccccc1-c1nn2c(-c3ccncc3)nnc2s1,i,8.2µM,i,10.3µM,i
Cn1cc(C=O)c2cc(F)ccc21,i,i,i,i,i
CCC(=O)c1ccc(OCC(=O)N2CCc3cc(OC)c(OC)cc3C2)cc1,i,i,i,i,i
O=C(Cc1cccc([N+](=O)[O-])c1)Nc1cccc(C(=O)N2CCCCC2)c1,i,?,i,16µM,i
O=C(Nc1ccc2nc(SCC(=O)N3CCCc4ccccc43)sc2c1)c1ccccc1,i,11.6µM,i,nt,i
CCN(CC)C(=O)c1ccc(Nc2nnc(-c3ccc(O)cc3)c3ccccc23)cc1,i,?,i,16µM,i
Cc1ccc2c(c1)-c1ncc(C(=O)c3ccccc3O)cc1CO2,i,i,i,nt,i
O=C(c1ccc2c(c1)N(Cc1ccccc1)C(=O)c1ccccc1S2(=O)=O)N1CCN(Cc2ccccc2)CC1,i,?,nt,nt,i
COc1ccccc1N1CCN(C(=O)c2oc3c(c2C)C(=O)CC(C)(C)C3)CC1,i,i,i,21µM,i
Cc1ccsc1/C=C/c1ccc2cccc(O)c2n1,?,i,i,?,?
SMILES,Nrf2 ARE act,Nrf2 inh,IDH1 R132H inh,ELG1 repair inh,A549 tox
Cc1ccc(-n2c(Cc3ccccc3)n[nH]c2=S)c(C)c1,i,13µM,i,i,i
CCc1nnc2c3ccccc3nc(N3CCN(c4cc(Cl)ccc4C)CC3)n12,i,i,i,nt,i
COc1ccc2nc(C)cc(SCC(=O)N/N=C/c3cccc4ccccc34)c2c1,i,16.4µM,i,?,23.1µM
COC(=O)c1c(-c2ccc(F)cc2)csc1NC(=O)C1CCCO1 (stereo not drawn),i,18µM,i,i,i
Cc1ccc2oc(C(=O)N(Cc3ccccc3F)C3CCS(=O)(=O)C3)c(C)c2c1 (stereo not drawn),i,?,i,nt,i
CCc1cccc(NC(=O)Cn2c(=O)n(CC(=O)NCCc3ccccc3)c(=O)c3ccccc32)c1,i,i,i,nt,i
CCn1cc(C(=O)NCC(OC)OC)c(=O)c2cc(S(=O)(=O)N3CCCC3)ccc21,i,i,i,i,i
CC(=O)c1ccc(C2CC34CNS(=O)(=O)C3CC2O4)cc1 (stereo not drawn),nt,i,nt,nt,i
COc1ccc(C2Nc3ccccc3C(=O)N2Cc2ccc(C(F)(F)F)cc2)cc1COc1ccc(NC(C)=O)cc1 (stereo not drawn),nt,?,nt,nt,i
Cc1ccc(Oc2c(C(N)=O)cc([N+](=O)[O-])cc2[N+](=O)[O-])cc1,i,5.8µM,i,?,4.1µM
COc1ccc(C(=O)C[n+]2cc(-c3ccc(OC)cc3)n3c2CCCC3)cc1,i,8.2µM,i,7.3µM,i
COc1ccccc1/C=C/C(=O)OCCN1C(=O)c2ccccc2C1=O,i,?,i,i,i
Cc1cc(Nc2ccccc2)nc(-c2ccccc2O)n1,i,nt,i,i,i
O=S(=O)(c1ccc(F)cc1)N1CCC(n2c(C(F)(F)F)nc3cccnc32)CC1,i,21µM,i,nt,i
Cn1nccc1NC(=O)Nc1cccc(Cl)c1Cl,i,16.4µM,i,i,i
CN(C)C(CNC(=O)c1cc(S(=O)(=O)N(C)Cc2ccccc2)ccc1Cl)c1ccco1 (stereo not drawn),i,15µM,i,i,i
COc1cc(OC)cc(-c2cc3nc(C)c(CCC(=O)NCCc4cccc(C)c4)c(C)n3n2)c1,i,10.3µM,i,nt,i
CC(=O)N/C(=C\c1ccccc1)C(=O)OCc1ccccc1,i,i,i,i,i
CCCCOC(=O)c1ccc(OC(=O)c2sc3ncn(Cc4ccccc4Cl)c(=O)c3c2C)cc1,i,nt,i,nt,i
CC1=C(N2CCCCC2)CCC1=O,i,i,i,nt,i
Cc1ccccc1NC(=O)Cn1c(SCC(=O)Nc2ccc(F)cc2)nc2ccccc21,i,nt,i,nt,i
O=C(Nc1ccc(C(=O)N2CCN(c3ccccc3)CC2)cc1)c1nsc2ccccc12,i,nt,i,nt,i
COc1ccc(/C=N/NC(=O)c2ccncc2)cc1CN1CCOCC1,i,i,i,i,i
Cc1ccc(O)c(C(=O)c2cnc3c(c2)COc2ccccc2-3)c1,i,?,i,16µM,i
O=C(OCC#CCSc1nnc(-c2cccc3ccccc23)o1)c1ccc(SC(F)(F)F)cc1,nt,i,nt,nt,i
CC(C)N(C(=O)COC(=O)c1ccccc1C(=O)c1ccc(Cl)c([N+](=O)[O-])c1)C(C)C,2.2µM,?,i,?,i
Fc1cccc(Cc2c(-c3cccc(Cl)c3)nc3ccc(Cl)cn23)c1,i,nt,nt,nt,nt
Cc1sc2cc3c(c(C(=O)c4ccccc4)[n+]2c1C)-c1cccc2cccc-3c12,i,?,i,23.1µM,?
O=C(Nc1ccc(F)c(F)c1)c1cc(S(=O)(=O)N2CCN(c3ccccn3)CC2)ccc1F,i,?,i,16µM,i
